In PubChem BioAssay (EPA / NIEHS):
Active and inactive are the calls of the source. The calls were made as follows: active = hit-call score of the fitted dose curve at least 0.9, where 1 is the maximum; inactive = score below 0.9.

How the values were obtained:
Conditions in all cases: mRNA level, 48 h; actives raise or lower the signal
[1] = read-out: Cytochrome P450 (CYP24A1), CYP24A1 (gene 1591); test: LTEA_HepaRG_CYP24A1: Life Technologies and Expression Analysis (LTEA) Assay for Cytochrome P450 (CYP24A1) using HepaRG (AID 2283478)
Procedure, shortened: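 HepaRG cells plated 48 h, then exposed in duplicate in serum-free induction medium for 48 h to 8-point half-log series from 100 uM in 0.5% DMSO. CYP24A1 mRNA by Fluidigm qRT-PCR, normalized to ACTB, GAPDH, POLR2A; bidirectional fit versus DMSO.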

[2] = read-out: Cytochrome P450 (CYP1A2), CYP1A2 (gene 1544); test: LTEA_HepaRG_CYP1A2: Life Technologies and Expression Analysis (LTEA) Assay for Cytochrome P450 (CYP1A2) using HepaRG (AID 2283479)
Procedure, shortened: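 Differentiated human HepaRG cells in serum-free induction medium exposed 48 hours in duplicate to 8 half-log concentrations from 100 uM, 0.5% DMSO. CYP1A2 mRNA quantified by qRT-PCR, normalized to ACTB, GAPDH and POLR2A; bidirectional fitting versus DMSO.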

[3] = read-out: cysteine-aspartic acid protease (CASP8), CASP8 (gene 841); test: LTEA_HepaRG_CASP8: Life Technologies and Expression Analysis (LTEA) Assay for cysteine-aspartic acid protease (CASP8) using HepaRG (AID 2283480)
Procedure, shortened: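 CASP8 transcript measured by TaqMan qRT-PCR with ACTB/GAPDH/POLR2A normalization, after 48 h chemical exposure of HepaRG cells in serum-free induction medium. Eight concentrations, top 100 uM, half-log steps, 0.5% DMSO vehicle; fits in both directions versus DMSO.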

[4] = read-out: Cytochrome P450 (CYP2B6), CYP2B6 (gene 1555); test: LTEA_HepaRG_CYP2B6: Life Technologies and Expression Analysis (LTEA) Assay for Cytochrome P450 (CYP2B6) using HepaRG (AID 2283481)
Procedure, shortened: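 Differentiated human HepaRG cells in serum-free induction medium, dosed in duplicate for 48 h over 8 half-log concentrations topping at 100 uM (0.5% DMSO). CYP2B6 mRNA measured by TaqMan qRT-PCR, normalized to ACTB, GAPDH, POLR2A; bidirectional fit versus DMSO.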

[5] = read-out: CYP2C8 (gene 1558); test: LTEA_HepaRG_CYP2C8: Life Technologies and Expression Analysis (LTEA) Assay for CYP2C8 using HepaRG (AID 2283483)
Procedure, shortened: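 CYP2C8 expression measured by TaqMan qRT-PCR and normalized to three housekeeping genes. HepaRG cultures were treated for 48 h with an eight-point half-log series topping at 100 uM, vehicle 0.5% DMSO, duplicates; fitted both directions against DMSO.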

[6] = read-out: CYP2C9 (gene 1559); test: LTEA_HepaRG_CYP2C9: Life Technologies and Expression Analysis (LTEA) Assay for CYP2C9 using HepaRG (AID 2283484)
Procedure, shortened: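 CYP2C9 transcript level, quantified by TaqMan qRT-PCR against three housekeeping genes, was fitted bidirectionally relative to 0.5% DMSO. HepaRG cultures were treated 48 h, in duplicate, at eight half-log concentrations topping at 100 uM.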

[7] = read-out: CYP2E1 (gene 1571); test: LTEA_HepaRG_CYP2E1: Life Technologies and Expression Analysis (LTEA) Assay for CYP2E1 using HepaRG (AID 2283485)
Procedure, shortened: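 Assay uses 48 h exposure of HepaRG hepatic cells, eight concentrations to 100 uM. Expression of CYP2E1 is quantified by TaqMan qRT-PCR with ACTB, GAPDH and POLR2A normalization; curves fitted in both directions relative to vehicle.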

[8] = read-out: CYP4A11 (gene 1579); test: LTEA_HepaRG_CYP4A11: Life Technologies and Expression Analysis (LTEA) Assay for CYP4A11 using HepaRG (AID 2283486)
Procedure, shortened: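 Differentiated HepaRG cells, 48 h after plating, exposed in duplicate for 48 h to 8 half-log concentrations up to 100 uM in 0.5% DMSO in serum-free induction medium. CYP4A11 mRNA measured by TaqMan qRT-PCR, normalized to ACTB, GAPDH and POLR2A.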

[9] = read-out: Caspase-3 (Homo sapiens) (UniProt P42574); test: LTEA_HepaRG_CASP3: Life Technologies and Expression Analysis (LTEA) Assay for cysteine-aspartic acid protease (CASP3) using HepaRG (AID 2283477)
Procedure, shortened: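 Differentiated HepaRG cells, plated 48 h, were treated in duplicate in serum-free induction medium for 48 h with eight half-log concentrations up to 100 uM in 0.5% DMSO. CASP3 mRNA measured by qRT-PCR, normalized to ACTB, GAPDH, POLR2A.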

[10] = read-out: Cytochrome P450 2C19 (Homo sapiens) (UniProt P33261); test: LTEA_HepaRG_CYP2C19: Life Technologies and Expression Analysis (LTEA) Assay for CYP2C19 using HepaRG (AID 2283482)
Procedure, shortened: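 Differentiated HepaRG cells in serum-free induction medium exposed 48 h in duplicate, 8 concentrations from 100 uM by half-log steps in 0.5% DMSO. CYP2C19 mRNA measured by TaqMan qRT-PCR, normalized to ACTB, GAPDH, POLR2A. Bidirectional fit versus DMSO.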

Measured: AC50

Caspase-3 (Homo sapiens), sequence (P42574 whole entry, looked up): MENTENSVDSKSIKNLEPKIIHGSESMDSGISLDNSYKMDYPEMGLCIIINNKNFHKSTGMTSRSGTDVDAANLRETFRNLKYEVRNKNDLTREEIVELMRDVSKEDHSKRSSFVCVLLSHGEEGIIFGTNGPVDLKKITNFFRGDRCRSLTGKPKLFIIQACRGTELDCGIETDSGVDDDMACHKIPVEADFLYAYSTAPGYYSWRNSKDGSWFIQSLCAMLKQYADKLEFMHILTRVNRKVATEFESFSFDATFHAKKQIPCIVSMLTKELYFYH
Cytochrome P450 2C19 (Homo sapiens), sequence (P33261 whole entry, looked up): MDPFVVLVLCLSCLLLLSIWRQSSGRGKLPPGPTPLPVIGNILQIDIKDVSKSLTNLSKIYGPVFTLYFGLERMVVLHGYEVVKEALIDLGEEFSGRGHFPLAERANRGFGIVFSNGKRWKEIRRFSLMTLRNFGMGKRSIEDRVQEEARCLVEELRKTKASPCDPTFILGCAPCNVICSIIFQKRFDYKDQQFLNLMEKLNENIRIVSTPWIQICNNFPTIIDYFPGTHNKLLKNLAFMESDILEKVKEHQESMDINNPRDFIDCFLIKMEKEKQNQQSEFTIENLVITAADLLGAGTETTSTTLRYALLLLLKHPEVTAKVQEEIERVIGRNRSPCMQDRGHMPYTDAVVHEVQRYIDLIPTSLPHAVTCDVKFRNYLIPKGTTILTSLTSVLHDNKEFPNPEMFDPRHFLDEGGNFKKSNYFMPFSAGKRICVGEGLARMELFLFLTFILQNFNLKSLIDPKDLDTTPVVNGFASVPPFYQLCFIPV

c1ccc2c(c1)Nc1ccccc1S2
active: [2] 82.8 µM | [4] 36.6 µM | [7] 66.2 µM
not listed: [9] | [10]
inactive: all other assays above

O=[N+]([O-])c1ccc(Cl)c(Cl)c1
active: [2] 1.36 µM
not listed: [9] | [10]
inactive: all other assays above

[N-]=[N+]=[N-]
active: [4] 88.3 µM | [5] 79.9 µM | [6] 78.6 µM | [7] 67.1 µM | [8] 70.6 µM
inactive: [9] | [1] | [2] | [3]

CCOS(=O)(=O)OCC
not listed: [9] | [10]
inactive: all other assays above

CC(C)(C)c1ccc(O)cc1
inactive: [9] | [3]

CCCCCCCc1ccc(O)cc1
not listed: [9] | [10]
inactive: all other assays above

Cc1ccc([N+](=O)[O-])cc1C
not listed: [10]
inactive: all other assays above

O=P(Oc1ccccc1)(Oc1ccccc1)Oc1ccccc1
active: [2] 27.4 µM | [4] 1.23 µM | [5] 12.4 µM | [7] 26.2 µM
inactive: [1] | [3] | [6]

CCCN(CCC)c1c([N+](=O)[O-])cc(C(C)C)cc1[N+](=O)[O-]
inactive: [1] | [3]
active: [2] 27.3 µM | [4] 9.38 µM | [5] 13.2 µM | [6] 12.7 µM | [7] 67 µM | [8] 81.2 µM

CCCCc1ccccc1
active: [2] 50 µM
not listed: [9] | [10]
inactive: all other assays above

c1nc[nH]n1
active: [1] 0.185 µM | [2] 0.109 µM
not listed: [9] | [10]
inactive: all other assays above

CCN(CC)c1ccccc1
active: [2] 39 µM
not listed: [9] | [10]
inactive: all other assays above

O=C(O)C1C(C(=O)O)C2(Cl)C(Cl)=C(Cl)C1(Cl)C2(Cl)Cl (stereo not drawn)
not listed: [9] | [10]
inactive: all other assays above

CSC(C)(C)C=NO
not listed: [9]
inactive: all other assays above

O=P1(N(CCCl)CCCl)NCCCO1 (stereo not drawn)
active: [4] 50 µM
not listed: [9] | [10]
inactive: all other assays above

CCC1(c2ccccc2)C(=O)N=C(O)NC1=O (stereo not drawn)
inactive: [1] | [2] | [3] | [6] | [7]
active: [4] 34.7 µM | [5] 50 µM

c1cc2c3c(cccc3c1)CC2
active: [4] 50 µM | [7] 0.391 µM
not listed: [9] | [10]
inactive: all other assays above

Cc1cccc(N)c1
active: [2] 50.2 µM
not listed: [9] | [10]
inactive: all other assays above

CCCCN(CCCC)N=O
not listed: [9] | [10]
inactive: all other assays above

CC(Cc1ccc(OCC(=O)O)cc1)NCC(O)c1csc(C(F)(F)F)n1 (stereo not drawn)
active: [1] 0.00316 µM | [2] 0.0181 µM
not listed: [9] | [10]
inactive: all other assays above

Cc1ccc(N)cc1N
active: [2] 21.5 µM | [4] 5 µM | [7] 18.6 µM
not listed: [9] | [10]
inactive: all other assays above
